Assay results published in PubChem BioAssay (NCATS).
“And” between values parts separate entries of the source, which are not always exact repeats. Equal values may be shown once. Records with an inconclusive call do not appear. The source made the active and inactive calls. Calls follow the shape of the dose curve; as a rule, active = well fitted curve in the direction sought with a large enough effect; inconclusive = small, poorly fitted or top-dose-only effect, or another doubt; inactive = no such curve, though single readings can be large; an effect the other way counts as inactive or inconclusive.

Experiments:
CAOV3 = assay: Primary qHTS to identify gynecologic anti-cancer compounds using libraries of approved drugs and bioactive compounds (AID 1345084); conditions: Gynecologic cancer cell panel viability, ATPlite luminescence, 48 h; series mostly up to 57.5 µM; also: nearly all actives have a fitted effect of over 55% in size
How it was run: (§1)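 Luminescence from the ATPlite ATP-monitoring reagent indicates viable cell number; lower signal means cytotoxicity. Cells received compound 16 h after seeding and were exposed for 48 h across five concentrations.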

CASKI = assay: as above; conditions: Gynecologic cancer cell panel viability, ATPlite luminescence, 48 h; series mostly up to 57.5 µM
How it was run: as §1

Es-2 = assay: as above; conditions: Gynecologic cancer cell panel viability, ATPlite luminescence, 48 h; series mostly up to 57.5 µM
How it was run: as §1

HeLa = assay: as above; conditions: Gynecologic cancer cell panel viability, ATPlite luminescence, 48 h; series mostly up to 57.5 µM
How it was run: as §1

Hek293T = assay: as above; conditions: Gynecologic cancer cell panel viability, ATPlite luminescence, 48 h, control line for the selectivity index; series mostly up to 57.5 µM
How it was run: as §1

JEG-3 = assay: as above; conditions: Gynecologic cancer cell panel viability, ATPlite luminescence, 48 h; series mostly up to 57.5 µM
How it was run: as §1

OV90 = assay: as above; conditions: Gynecologic cancer cell panel viability, ATPlite luminescence, 48 h; series mostly up to 57.5 µM
How it was run: as §1

PA-1 = assay: as above; conditions: Gynecologic cancer cell panel viability, ATPlite luminescence, 48 h; series mostly up to 57.5 µM
How it was run: as §1

SKOV3 = assay: as above; conditions: Gynecologic cancer cell panel viability, ATPlite luminescence, 48 h; series mostly up to 57.5 µM
How it was run: as §1

Tov-21-G = assay: as above; conditions: Gynecologic cancer cell panel viability, ATPlite luminescence, 48 h; series mostly up to 57.5 µM
How it was run: as §1

Tov112D = assay: as above; conditions: Gynecologic cancer cell panel viability, ATPlite luminescence, 48 h; series mostly up to 57.5 µM
How it was run: as §1

[1] = Drug repurposing screens with cells derived from glioblastoma tumor samples (AID 1345199); conditions: GBM patient neurospheres viability, ATP luminescence, 48 h; also: nearly all actives have a fitted effect of over 40% in size; also: potency is read from the fitted curve at half-maximal effect
How it was run: (§2)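 Primary testing used CD133+ neurospheres from four GBM patients, seven concentrations, 48 h exposure and ATP-based viability; confirmation added three slower-growing patient lines.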

astro = assay: as above; conditions: viability, ATP luminescence, 48 h; series mostly up to 45.9 µM
How it was run: as §2

[2] = at 45.9 µM (top of the series), tumour line B
[3] = at 45.9 µM (top of the series), tumour line D
[4] = at 46.1 µM (top of the series), tumour line C
[5] = at 20 µM (top of the series), tumour line C
[6] = at 21.2 µM (top of the series), tumour line B
[7] = at 21.2 µM (top of the series), tumour line D
[8] = at 46 µM (top of the series), tumour line A
% is scaled to controls: 0 for no effect and ±100 for the full control effect.

OC(CCN1CCCCC1)(c1ccccc1)c1ccccc1
inactive: Potency (CAOV3) | Potency (CASKI) | Potency (Es-2) | Potency (HeLa) | Potency (Hek293T) | Potency (JEG-3) | Potency (OV90) | Potency (PA-1) | Potency (SKOV3) | Potency (Tov-21-G) | Potency (Tov112D) | activity, negative = cell killing [1, 2] -13.7% | activity, negative = cell killing [1, 3] -5.27% | activity, negative = cell killing [1, 4] 4.07%
active: Potency ([1]; tumour line A) 12.6 µM

C[C@@H]1C[C@H]2[C@@H]3CCC4=CC(=O)C=C[C@]4(C)[C@@]3(F)[C@@H](O)C[C@]2(C)[C@H]1C(=O)CO
inactive: Potency (CAOV3) | Potency (CASKI) | Potency (Es-2) | Potency (HeLa) | Potency (Hek293T) | Potency (JEG-3) | Potency (OV90) | Potency (PA-1) | Potency (SKOV3) | Potency (Tov-21-G) | Potency (Tov112D) | activity, negative = cell killing [1, 2] -17.3% | activity, negative = cell killing [1, 3] -7.25% | activity, negative = cell killing [1, 4] 1.19%

O=C(OCCOCCO)c1ccccc1Nc1cccc(C(F)(F)F)c1
inactive: Potency (CAOV3) | Potency (CASKI) | Potency (Es-2) | Potency (HeLa) | Potency (Hek293T) | Potency (JEG-3) | Potency (OV90) | Potency (PA-1) | Potency (SKOV3) | Potency (Tov-21-G) | Potency (Tov112D) | activity, negative = cell killing [1, 5] -19.4% | activity, negative = cell killing [1, 6] 0.602% | activity, negative = cell killing [1, 7] -4.96%

Cc1cc2c(cc1CC(=O)c1sccc1S(=O)(=O)Nc1onc(C)c1Cl)OCO2
inactive: Potency (CAOV3) | Potency (CASKI) | Potency (Es-2) | Potency (HeLa) | Potency (Hek293T) | Potency (JEG-3) | Potency (OV90) | Potency (PA-1) | Potency (SKOV3) | Potency (Tov-21-G) | Potency (Tov112D)

CC(C)(CO)[C@@H](O)C(=O)NCCCO
inactive: Potency (CAOV3) | Potency (CASKI) | Potency (Es-2) | Potency (HeLa) | Potency (Hek293T) | Potency (JEG-3) | Potency (OV90) | Potency (PA-1) | Potency (SKOV3) | Potency (Tov-21-G) | Potency (Tov112D) | activity, negative = cell killing [1, 2] -12% | activity, negative = cell killing [1, 3] -24.7% | activity, negative = cell killing [1, 4] -3.06%

CCOC(=O)/C=C(C)/C=C/C=C(C)/C=C/c1c(C)cc(OC)c(C)c1C
inactive: Potency (CAOV3) | Potency (CASKI) | Potency (Es-2) | Potency (HeLa) | Potency (Hek293T) | Potency (JEG-3) | Potency (OV90) | Potency (PA-1) | Potency (SKOV3) | Potency (Tov-21-G) | Potency (Tov112D)

NCCC(O)(P(=O)(O)O)P(=O)(O)O
inactive: Potency (CAOV3) | Potency (CASKI) | Potency (Es-2) | Potency (HeLa) | Potency (Hek293T) | Potency (JEG-3) | Potency (OV90) | Potency (PA-1) | Potency (SKOV3) | Potency (Tov-21-G) | Potency (Tov112D) | activity, negative = cell killing [1, 2] -6.03% | activity, negative = cell killing [1, 3] -13.5% | activity, negative = cell killing [1, 8] -19.5% | activity, negative = cell killing [1, 4] -12.2% | Potency (astro)

COc1cc2c(cc1OC)[C@@H]1CC(=O)[C@@H](CC(C)C)CN1CC2
active: Potency ([1]; tumour line A) 28.2 µM
inactive: Potency (CAOV3) | Potency (CASKI) | Potency (Es-2) | Potency (HeLa) | Potency (Hek293T) | Potency (JEG-3) | Potency (OV90) | Potency (PA-1) | Potency (SKOV3) | Potency (Tov-21-G) | Potency (Tov112D) | activity, negative = cell killing [1, 4] 1.4%

N[C@@H](CCC(=O)N[C@@H](CS)C(=O)NCC(=O)O)C(=O)O
inactive: Potency (CAOV3) | Potency (CASKI) | Potency (Es-2) | Potency (HeLa) | Potency (Hek293T) | Potency (JEG-3) | Potency (OV90) | Potency (PA-1) | Potency (SKOV3) | Potency (Tov-21-G) | Potency (Tov112D) | activity, negative = cell killing [1, 2] -10.5% | activity, negative = cell killing [1, 3] -6.47% | activity, negative = cell killing [1, 8] -29.7% | activity, negative = cell killing [1, 4] 10.6% | Potency (astro)

O=C1OC2(c3ccc(O)cc3Oc3cc(O)ccc32)c2ccccc21
inactive: Potency (CAOV3) | Potency (CASKI) | Potency (Es-2) | Potency (HeLa) | Potency (Hek293T) | Potency (JEG-3) | Potency (OV90) | Potency (PA-1) | Potency (SKOV3) | Potency (Tov-21-G) | Potency (Tov112D) | activity, negative = cell killing [1, 2] -8.7% and -8.22% | activity, negative = cell killing [1, 3] -3.66% and -8.86% | activity, negative = cell killing [1, 8] -6.74% | activity, negative = cell killing [1, 4] 11.7% and -10.7%

CC1(C)O[C@@H]2[C@@H](CO[C@@]3(COS(N)(=O)=O)OC(C)(C)O[C@@H]23)O1
inactive: Potency (CAOV3) | Potency (CASKI) | Potency (Es-2) | Potency (HeLa) | Potency (Hek293T) | Potency (JEG-3) | Potency (OV90) | Potency (PA-1) | Potency (SKOV3) | Potency (Tov-21-G) | Potency (Tov112D) | activity, negative = cell killing [1, 2] 2.05% | activity, negative = cell killing [1, 3] -22.3% | activity, negative = cell killing [1, 8] -14.9% | activity, negative = cell killing [1, 4] -2.36%

COC(=O)C1=C(C)NC(C)=C(C(=O)O[C@@H]2CCCN(Cc3ccccc3)C2)[C@@H]1c1cccc([N+](=O)[O-])c1
inactive: Potency (CAOV3) | Potency (CASKI) | Potency (Es-2) | Potency (HeLa) | Potency (Hek293T) | Potency (JEG-3) | Potency (OV90) | Potency (PA-1) | Potency (SKOV3) | Potency (Tov-21-G) | Potency (Tov112D)

CCn1cc(C(=O)O)c(=O)c2cnc(N3CCCC3)nc21
inactive: activity change, negative = cytotoxicity (CAOV3) -1.93% [at 11.6 µM] | activity change, negative = cytotoxicity (CASKI) 15.2% [at 11.6 µM] | activity change, negative = cytotoxicity (Es-2) 0.873% [at 11.6 µM] | activity change, negative = cytotoxicity (HeLa) -17.6% [at 11.6 µM] | activity change, negative = cytotoxicity (Hek293T) 1.62% [at 11.6 µM] | activity change, negative = cytotoxicity (JEG-3) -0.757% [at 11.6 µM] | activity change, negative = cytotoxicity (OV90) -1.88% [at 11.6 µM] | activity change, negative = cytotoxicity (PA-1) 3.4% [at 11.6 µM] | activity change, negative = cytotoxicity (SKOV3) 27% [at 11.6 µM] | activity change, negative = cytotoxicity (Tov-21-G) 5.91% [at 11.6 µM] | activity change, negative = cytotoxicity (Tov112D) 5.36% [at 11.6 µM] | activity, negative = cell killing [1, 5] -8.14% | activity, negative = cell killing [1, 6] -5.2% | activity, negative = cell killing [1, 7] -3.67% | activity, negative = cell killing ([1]; at 21.3 µM (top of the series), tumour line A) -24.5%
